These results are taken from ChEMBL document CHEMBL2218924, “A broad activity screen in support of a chemogenomic map for kinase signalling research and drug discovery” (Biochem J, 2013).

Experiment [1] addresses T1, Ephrin type-A receptor 3 (Homo sapiens) (UniProt P29320).
T1 sequence (whole entry): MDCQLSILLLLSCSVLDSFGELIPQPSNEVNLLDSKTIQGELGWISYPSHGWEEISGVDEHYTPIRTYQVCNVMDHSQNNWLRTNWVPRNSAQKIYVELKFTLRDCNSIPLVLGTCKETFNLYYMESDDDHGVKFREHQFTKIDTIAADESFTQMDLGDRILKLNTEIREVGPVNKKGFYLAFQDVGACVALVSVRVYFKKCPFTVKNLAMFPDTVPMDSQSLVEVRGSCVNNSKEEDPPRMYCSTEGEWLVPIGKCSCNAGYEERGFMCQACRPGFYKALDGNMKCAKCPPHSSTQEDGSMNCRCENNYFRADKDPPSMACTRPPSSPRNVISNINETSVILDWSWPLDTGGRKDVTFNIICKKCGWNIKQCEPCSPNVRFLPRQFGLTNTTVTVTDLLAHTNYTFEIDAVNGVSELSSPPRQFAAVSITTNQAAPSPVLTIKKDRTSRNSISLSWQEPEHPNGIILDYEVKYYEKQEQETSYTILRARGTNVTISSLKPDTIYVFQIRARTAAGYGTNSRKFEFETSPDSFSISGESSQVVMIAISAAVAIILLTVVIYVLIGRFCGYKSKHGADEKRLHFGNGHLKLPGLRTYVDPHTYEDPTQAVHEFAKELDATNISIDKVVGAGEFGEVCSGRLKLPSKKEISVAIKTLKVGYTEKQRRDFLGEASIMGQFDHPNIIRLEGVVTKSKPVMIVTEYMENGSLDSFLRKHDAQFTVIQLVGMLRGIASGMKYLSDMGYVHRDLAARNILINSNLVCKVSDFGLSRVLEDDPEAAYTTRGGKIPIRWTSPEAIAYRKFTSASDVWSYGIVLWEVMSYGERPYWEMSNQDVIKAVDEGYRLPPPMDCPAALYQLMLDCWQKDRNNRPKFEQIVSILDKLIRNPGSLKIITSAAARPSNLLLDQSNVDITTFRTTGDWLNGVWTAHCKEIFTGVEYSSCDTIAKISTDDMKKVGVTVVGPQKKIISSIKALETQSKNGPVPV
To be noted: at 10 µM.

Experiment [2] addresses Ephrin type-A receptor 4 (Homo sapiens) (UniProt P54764). To be noted: at 1 µM.
Experiment [3] shares this target. The conditions noted are these: at 10 µM.
Experiment [4] addresses Ephrin type-A receptor 7 (Homo sapiens) (UniProt Q15375). To be noted: at 10 µM.
Experiment [5] concerns the target T2, Ephrin type-A receptor 8 (Homo sapiens) (UniProt P29322).
T2 sequence (whole entry): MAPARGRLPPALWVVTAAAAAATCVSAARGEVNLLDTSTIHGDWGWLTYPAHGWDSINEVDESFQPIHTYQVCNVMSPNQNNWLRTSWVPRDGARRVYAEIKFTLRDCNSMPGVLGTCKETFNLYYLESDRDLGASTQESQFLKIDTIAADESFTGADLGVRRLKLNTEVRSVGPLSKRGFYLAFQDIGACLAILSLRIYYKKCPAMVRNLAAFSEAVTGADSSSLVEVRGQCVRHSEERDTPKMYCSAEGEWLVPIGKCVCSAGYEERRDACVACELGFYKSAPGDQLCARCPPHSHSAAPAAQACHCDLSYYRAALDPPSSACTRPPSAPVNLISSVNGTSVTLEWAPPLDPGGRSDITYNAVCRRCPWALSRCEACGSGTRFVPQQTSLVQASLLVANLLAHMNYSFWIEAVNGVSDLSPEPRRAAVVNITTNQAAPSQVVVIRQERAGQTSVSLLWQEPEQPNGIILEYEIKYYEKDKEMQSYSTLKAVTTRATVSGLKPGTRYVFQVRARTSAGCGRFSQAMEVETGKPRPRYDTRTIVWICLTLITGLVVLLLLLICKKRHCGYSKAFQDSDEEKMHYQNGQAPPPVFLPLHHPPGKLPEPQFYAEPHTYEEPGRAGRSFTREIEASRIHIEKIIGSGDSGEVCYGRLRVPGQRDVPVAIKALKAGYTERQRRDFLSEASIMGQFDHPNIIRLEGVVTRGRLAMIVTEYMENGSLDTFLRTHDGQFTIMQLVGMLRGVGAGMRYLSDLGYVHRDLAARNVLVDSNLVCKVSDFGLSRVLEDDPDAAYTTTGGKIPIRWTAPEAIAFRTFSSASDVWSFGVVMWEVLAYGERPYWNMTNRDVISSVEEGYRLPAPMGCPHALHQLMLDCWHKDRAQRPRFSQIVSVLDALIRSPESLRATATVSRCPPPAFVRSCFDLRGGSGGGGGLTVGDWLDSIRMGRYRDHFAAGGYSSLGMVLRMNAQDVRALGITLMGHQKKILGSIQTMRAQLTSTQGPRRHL
The conditions noted are these: at 1 µM.

Experiment [6] has as its target T2, Ephrin type-A receptor 8 (Homo sapiens). The conditions noted are these: at 10 µM.
For experiment [7], the target named is T3, Ephrin type-B receptor 1 (Homo sapiens) (UniProt P54762).
T3 sequence (whole entry): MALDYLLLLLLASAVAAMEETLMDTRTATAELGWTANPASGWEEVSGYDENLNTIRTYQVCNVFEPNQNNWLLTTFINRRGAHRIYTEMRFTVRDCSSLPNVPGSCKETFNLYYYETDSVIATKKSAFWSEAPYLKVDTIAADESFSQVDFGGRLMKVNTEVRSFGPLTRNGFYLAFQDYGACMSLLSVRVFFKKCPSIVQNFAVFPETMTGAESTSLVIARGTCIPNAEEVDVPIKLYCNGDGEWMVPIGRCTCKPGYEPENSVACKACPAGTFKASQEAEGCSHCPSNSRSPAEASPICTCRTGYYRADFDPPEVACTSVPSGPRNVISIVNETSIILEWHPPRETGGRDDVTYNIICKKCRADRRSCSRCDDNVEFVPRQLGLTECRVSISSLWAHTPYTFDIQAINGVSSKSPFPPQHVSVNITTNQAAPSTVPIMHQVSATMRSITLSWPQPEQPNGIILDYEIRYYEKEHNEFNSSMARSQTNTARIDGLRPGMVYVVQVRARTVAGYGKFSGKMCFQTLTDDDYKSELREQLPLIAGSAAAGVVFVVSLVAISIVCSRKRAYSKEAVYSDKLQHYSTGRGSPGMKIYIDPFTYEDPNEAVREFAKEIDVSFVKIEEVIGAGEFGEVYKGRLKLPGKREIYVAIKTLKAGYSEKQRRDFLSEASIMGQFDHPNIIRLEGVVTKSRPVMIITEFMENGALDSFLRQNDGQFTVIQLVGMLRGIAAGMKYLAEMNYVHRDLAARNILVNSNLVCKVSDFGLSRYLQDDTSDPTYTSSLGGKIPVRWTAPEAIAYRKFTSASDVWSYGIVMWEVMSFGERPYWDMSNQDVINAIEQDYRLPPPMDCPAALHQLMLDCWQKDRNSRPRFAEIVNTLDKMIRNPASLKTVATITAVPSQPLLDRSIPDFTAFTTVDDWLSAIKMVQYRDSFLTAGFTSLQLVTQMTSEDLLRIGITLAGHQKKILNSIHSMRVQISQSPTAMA
The conditions noted are these: at 1 µM.

The target of experiment [8] is Ephrin type-A receptor 5 (Homo sapiens) (UniProt P54756). To be noted: at 1 µM.
Ephrin type-A receptor 5 (Homo sapiens), sequence (P54756 whole entry): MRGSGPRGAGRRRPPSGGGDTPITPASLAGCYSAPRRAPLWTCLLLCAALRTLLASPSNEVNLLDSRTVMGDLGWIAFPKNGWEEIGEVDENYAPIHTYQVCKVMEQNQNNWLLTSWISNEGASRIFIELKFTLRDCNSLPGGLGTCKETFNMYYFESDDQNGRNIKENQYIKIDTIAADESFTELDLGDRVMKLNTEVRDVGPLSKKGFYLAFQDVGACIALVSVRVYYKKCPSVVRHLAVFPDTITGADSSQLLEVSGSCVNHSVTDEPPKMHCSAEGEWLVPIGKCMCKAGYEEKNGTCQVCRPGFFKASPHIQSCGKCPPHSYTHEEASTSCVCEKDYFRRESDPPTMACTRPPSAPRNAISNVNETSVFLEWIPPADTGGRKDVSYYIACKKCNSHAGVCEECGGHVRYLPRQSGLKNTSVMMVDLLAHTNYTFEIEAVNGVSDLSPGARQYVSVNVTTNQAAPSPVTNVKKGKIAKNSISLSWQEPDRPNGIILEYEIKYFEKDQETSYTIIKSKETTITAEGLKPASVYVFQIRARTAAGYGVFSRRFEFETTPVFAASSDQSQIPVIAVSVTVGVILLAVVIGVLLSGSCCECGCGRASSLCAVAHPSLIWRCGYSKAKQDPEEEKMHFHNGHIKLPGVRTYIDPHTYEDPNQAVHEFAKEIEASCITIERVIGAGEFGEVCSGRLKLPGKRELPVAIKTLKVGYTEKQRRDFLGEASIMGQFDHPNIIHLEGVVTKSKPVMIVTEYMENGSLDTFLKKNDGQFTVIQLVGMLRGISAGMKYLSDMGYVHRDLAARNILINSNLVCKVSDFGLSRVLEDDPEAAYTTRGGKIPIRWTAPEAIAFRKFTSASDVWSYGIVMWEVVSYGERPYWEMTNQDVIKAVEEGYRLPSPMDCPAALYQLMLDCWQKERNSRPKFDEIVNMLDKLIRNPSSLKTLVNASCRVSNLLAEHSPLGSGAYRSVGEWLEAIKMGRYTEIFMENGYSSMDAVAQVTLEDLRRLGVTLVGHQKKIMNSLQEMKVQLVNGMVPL
Experiment [9] has the same target. The conditions noted are these: at 10 µM.
Experiment [10] concerns the target Ephrin type-A receptor 7 (Homo sapiens) (UniProt Q15375). The conditions noted are these: at 1 µM.

Ephrin type-A receptor 4 (Homo sapiens), sequence (P54764 whole entry): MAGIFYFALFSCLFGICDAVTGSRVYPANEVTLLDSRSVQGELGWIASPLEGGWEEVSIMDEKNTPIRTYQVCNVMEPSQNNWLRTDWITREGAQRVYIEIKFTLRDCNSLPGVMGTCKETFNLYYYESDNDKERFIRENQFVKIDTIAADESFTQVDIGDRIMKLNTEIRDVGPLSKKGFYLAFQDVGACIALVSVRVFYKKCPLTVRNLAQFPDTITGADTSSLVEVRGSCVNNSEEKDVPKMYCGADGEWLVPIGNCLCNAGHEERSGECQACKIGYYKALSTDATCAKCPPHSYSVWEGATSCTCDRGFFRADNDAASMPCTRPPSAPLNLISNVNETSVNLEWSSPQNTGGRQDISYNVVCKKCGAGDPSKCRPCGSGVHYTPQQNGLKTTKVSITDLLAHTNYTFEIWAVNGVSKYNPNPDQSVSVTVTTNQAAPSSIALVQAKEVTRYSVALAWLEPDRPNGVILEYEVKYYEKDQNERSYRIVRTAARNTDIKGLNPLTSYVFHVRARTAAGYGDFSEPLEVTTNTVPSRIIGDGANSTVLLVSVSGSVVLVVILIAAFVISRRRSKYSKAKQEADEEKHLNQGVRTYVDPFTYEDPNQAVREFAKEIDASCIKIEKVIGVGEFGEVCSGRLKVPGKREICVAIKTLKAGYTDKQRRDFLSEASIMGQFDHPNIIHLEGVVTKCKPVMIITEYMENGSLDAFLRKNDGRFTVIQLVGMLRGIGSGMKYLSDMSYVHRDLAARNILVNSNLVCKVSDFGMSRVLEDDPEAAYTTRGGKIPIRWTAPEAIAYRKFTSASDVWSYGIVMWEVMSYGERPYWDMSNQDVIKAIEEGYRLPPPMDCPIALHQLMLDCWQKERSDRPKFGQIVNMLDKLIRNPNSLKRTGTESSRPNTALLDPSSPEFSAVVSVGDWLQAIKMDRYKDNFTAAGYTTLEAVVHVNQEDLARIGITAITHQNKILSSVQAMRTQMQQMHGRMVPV
Ephrin type-A receptor 7 (Homo sapiens), sequence (Q15375 28-998 limits assumed): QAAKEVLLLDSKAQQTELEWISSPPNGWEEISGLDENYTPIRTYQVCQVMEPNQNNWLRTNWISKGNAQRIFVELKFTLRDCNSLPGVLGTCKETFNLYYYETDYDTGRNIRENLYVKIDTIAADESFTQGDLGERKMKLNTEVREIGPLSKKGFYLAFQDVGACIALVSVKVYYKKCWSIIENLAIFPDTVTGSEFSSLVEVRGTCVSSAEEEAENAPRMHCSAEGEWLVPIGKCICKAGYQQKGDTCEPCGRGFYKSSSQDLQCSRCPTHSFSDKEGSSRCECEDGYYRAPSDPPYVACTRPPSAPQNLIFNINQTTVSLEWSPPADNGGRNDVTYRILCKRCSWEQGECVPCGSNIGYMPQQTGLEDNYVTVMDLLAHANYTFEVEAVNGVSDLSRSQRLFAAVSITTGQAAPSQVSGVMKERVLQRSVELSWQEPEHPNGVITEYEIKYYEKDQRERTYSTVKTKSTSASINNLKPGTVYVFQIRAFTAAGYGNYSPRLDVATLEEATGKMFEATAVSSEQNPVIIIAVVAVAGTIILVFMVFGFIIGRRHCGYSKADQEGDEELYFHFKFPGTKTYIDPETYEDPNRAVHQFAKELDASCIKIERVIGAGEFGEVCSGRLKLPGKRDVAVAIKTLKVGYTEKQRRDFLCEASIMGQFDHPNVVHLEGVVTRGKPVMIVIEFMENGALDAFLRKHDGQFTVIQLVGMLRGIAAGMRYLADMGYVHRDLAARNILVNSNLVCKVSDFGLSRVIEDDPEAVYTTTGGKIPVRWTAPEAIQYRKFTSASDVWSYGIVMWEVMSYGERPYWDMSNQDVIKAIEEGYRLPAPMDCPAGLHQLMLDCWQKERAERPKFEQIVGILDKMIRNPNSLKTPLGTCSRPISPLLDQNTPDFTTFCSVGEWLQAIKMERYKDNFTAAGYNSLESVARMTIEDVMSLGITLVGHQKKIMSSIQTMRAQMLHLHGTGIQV

Turning to `COc1ccc2c(c1)c(C1=C(c3c[nH]c4ccccc34)C(=O)NC1=O)cn2CCCN(C)C`, the residual activity in experiment [1] was 60%; in experiment [2] it was 115%; in experiment [3], 73%; in experiment [4], 44%; in experiment [5] it was 100%; in experiment [6] it was 96%. The residual activity in [7] turned out to be 80%.
As to `NC(=O)Nc1sc(-c2ccc(F)cc2)cc1C(N)=O`, the residual activity was 33% in [1]; 93% in experiment [2]; 43% in experiment [3]; 90% in experiment [8]; 28% in [9]; 74% in experiment [10]. The residual activity in experiment [4] amounted to 25%; in [5], 84%; in experiment [6], 54%; in experiment [7] it was 11%.
Take `COc1cc2ncnc(Nc3cccc(Cl)c3)c2cc1OC`: the residual activity in [1] was found to be 42%; in [2] it was 103%; in experiment [3] it was 57%; in [8] it was 77%; in [9], 27%; in experiment [10], 73%. For the same compound, the residual activity came to 22% in [4], 85% in experiment [5], 35% in experiment [6] and 84% in [7].
As to `CC(C)N(CCC(=O)c1ccc2ccccc2c1)Cc1ccccc1`, the residual activity in experiment [1] came to 85%.
`O=C1NC(=O)c2c1c1c3ccccc3[nH]c1n1cncc21`: the residual activity in [1] was determined as 83%; in [2], 98%; in experiment [3] it was 94%; in experiment [8], 105%; in experiment [9], 76%; in experiment [5] it was 88%. The results for the residual activity in [6] and in [7] were 93% and 90%, respectively.
Consider `Nc1n[nH]c2nc3ccccc3nc12`, for which the residual activity came out at 98% in experiment [1]; 97% in experiment [9]; 99% in experiment [10]; 79% in experiment [4]; 91% in [6].
Turning to `COc1ccc(-c2cnc3c(-c4ccsc4)cnn3c2)cc1`, the residual activity amounted to 87% in experiment [1]; 95% in [8]; 95% in experiment [10]; 95% in [4]; 98% in experiment [5]; 99% in [6].
As for `Fc1ccc(-c2nc3n(c2-c2ccncc2)CCS3)cc1`, the residual activity in [1] came to 90%; in experiment [9] it was 89%; in [10] it was 99%; in experiment [4], 84%; in [5] it was 97%; in experiment [6], 70%.
For the compound `CCCC(=O)Oc1ccc2[nH]c(C(=O)c3cc4ccccc4[nH]3)cc2c1`, the residual activity came out at 105% in [1]; 105% in experiment [2]; 91% in experiment [3]; 107% in experiment [8]; 99% in experiment [9]; 96% in experiment [10]. The residual activity in experiment [4] was 86%; in experiment [5], 92%; in experiment [6], 98%; in [7], 82%.
Take `COc1cc2nccc(Oc3ccc(NC(=O)Nc4cc(C)on4)c(Cl)c3)c2cc1OC`: the residual activity was 0% in experiment [1]; 26% in experiment [2]; 3% in experiment [3]; 2% in experiment [8]; 7% in experiment [9]; 6% in [10]. Further, the residual activity in experiment [4], in experiment [5], in [6] and in experiment [7] was 1% in each case.
Consider `Nc1ncnc2c1c(-c1ccc(Oc3ccccc3)cc1)cn2C1CCCC1`, for which the residual activity in experiment [1] amounted to 48%; in experiment [2], 112%; in experiment [3] it was 79%; in [8], 83%; in [9], 38%; in [10] it was 94%. The residual activity in experiment [4] came to 66%; in [5] it was 84%; in experiment [6], 27%; in [7], 90%.
